Shown are actives, neighbours in structure and some others; about 3.6% of the full set was active somewhere.
ClpP mod – qHTS Assay for Activators of ClpP; ATP-dependent Clp protease proteolytic subunit (Bacillus subtilis (strain 168)), P80244; purified B. subtilis ClpP, FRET peptide cleavage, 20 min; Potency, µM (highest dose often 57.5 µM), for inactives: top-dose activity change, negative = active; 1.9% of 340,000 active; AID 651965, 2013; active = well fitted falling curve with a large enough effect; inconclusive = small, poorly fitted or top-dose-only effect; inactive = no such curve, though single readings can be large or run the other way; note: the source files actives as falling curves though it sought activators and does not explain the sign; nearly all actives have a fitted effect of over 65% in size
Target sequence (P80244 whole entry, looked up): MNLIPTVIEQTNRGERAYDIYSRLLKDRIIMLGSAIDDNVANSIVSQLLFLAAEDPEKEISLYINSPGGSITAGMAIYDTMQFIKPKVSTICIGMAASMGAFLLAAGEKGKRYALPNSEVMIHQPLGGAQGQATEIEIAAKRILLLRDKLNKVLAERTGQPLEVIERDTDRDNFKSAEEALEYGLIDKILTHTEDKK
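ClpP 10 microg/mL final, pH 8 Tris/KCl buffer with BSA, glycerol, Tween-20; compound pinned in; FRET-FV substrate; RT 20 min; Ex320/Em430; ΔFRET vs ADEP 5.8 microM, DMSO, no enzyme.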
Mm-Cpn inhibitor – Inhibitors of TCP-1 ring complex (TRiC) of Methanococcus maripaludis (MmCpn): qHTS. Chaperonin Mm-Cpn (Methanococcus maripaludis). purified Mm-Cpn ATPase, ADP Transcreener TR-FRET. Potency, µM (doses to about 76.9 µM), for the others: at the top dose activity, negative = inhibition, most hits filed as inhibitors. 0.031% of 330,000 active. AID 504842, 2011; note: % is set by controls: 0 for no effect and ±100 for the full control effect; nearly all actives have a fitted effect of over 80% in size
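Measured: ADP formation by purified Mm-CPN. Conditions: 25 nM protein, 10 uM ATP, Tris pH 7.4 with Mg2+, K+ and DTT, 37°C for 30 min. Detection: Transcreener HTRF after 30 min at room temperature.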
FUS suppressor – qHTS for Suppressors of FUS Proteinopathy: Primary screen using FUS-linked yeast assay | S. cerevisiae FUS-expressing, growth rescue, OD600, 24 h | Potency, µM (doses to about 76.6 µM), usual class: activators | 0.24% of 390,000 active;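 note: plate controls were DMSO vehicle for no effect and reference control for full effect; nearly all actives have a fitted effect of over 55% in size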
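S. cerevisiae expressing FUS from galactose induction served as the toxicity model. Growth after 24hr at 30C, read as absorbance at 600 nm, indicates suppression of toxicity; compounds dosed at several concentrations.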
aSyn yeast inh – qHTS of alpha-syn Inhibitors; AID 652106, 2013; 0.14% of 370,000 active; Yeast expressing alpha-synuclein, growth rescue, BacTiter-Glo, 24 h; Potency, µM (highest dose often 46.1 µM), without a hit: at the highest dose growth rescue (activation), most hits filed as activators; note: % of control where 0% means no effect; nearly all actives have a fitted effect of over 65% in size
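Readout is rescue of growth in alpha-synuclein-expressing yeast, so inhibitors of toxicity appear as activators. Growth after 24 hr at 30 deg C in galactose medium is quantified by luminescence.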
TDP43 rescue – qHTS of TDP-43 Inhibitors. TDP-43 expressing yeast growth rescue, BacTiter-Glo, 24 h. 1.8% of 410,000 active. Potency, µM (highest dose often 46.1 µM), for inactives: at the highest dose growth rescue (activation), usual class: activators. AID 652104, 2013; note: % of control where 0% means no effect; nearly all actives have a fitted effect of over 50% in size
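Growth rescue of TDP-43-toxic yeast measured as ATP luminescence (BacTiter-Glo). Cells grown to mid-log in raffinose, induced in galactose at OD600=0.02, exposed to compound 24 hr at 30 deg C.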
Abeta rescue – qHTS for compounds that reverse cellular toxicity of Amyloid beta (A-beta) peptide in yeast: Primary Screen; yeast expressing A-beta42, growth rescue, OD600, 48 h; response scale: 0% DMSO, 100% iron-clioquinol control; Potency, µM (highest dose often 46.1 µM), actives largely listed as activators; 0.063% of 410,000 active; note: nearly all actives have a fitted effect of over 55% in size
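Yeast growth medium received pinned compounds, then yeast cells expressing toxic A-beta were added; plates incubated at 30 C for 48 hr. Growth read as absorbance at 600 nm, normalized to DMSO and equimolar FeCl3 plus clioquinol controls.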
Active calls of the source: *; i = inactive; ? = inconclusive; . = not tested or not shown; [ ] = remark or other dose. Unless noted, calls come from the whole dose curve; as a rule, active = well fitted curve in the direction sought with a large enough effect; inconclusive = small, poorly fitted or top-dose-only effect, or another doubt; inactive = no such curve, though single readings can be large; an effect the other way counts as inactive or inconclusive. Potency is the fitted concentration of half-maximal effect.

SMILES	ClpP mod	Mm-Cpn inhibitor	FUS suppressor	aSyn yeast inh	TDP43 rescue	Abeta rescue
CC(=O)n1nc(-c2ccccc2)cc1-c1ccccc1	0%	.	i	17%	13µM*	i
O=S1(=O)CCOC[C@H](Cc2ccccc2)N1Cc1ccc(Cl)cc1	-1%	.	i	18%	16µM*	i
Clc1ccccc1N=C1NN=C(c2cccs2)CS1	.	1%	i	8%	11µM*	i
CNC(=S)N(Cc1ccco1)Cc1cc2cc(OC)c(OC)cc2[nH]c1=O	.	2%	i	-2%	-25%	i
CCOc1cccc(-c2nnc3sc(C4CCCCC4)nn23)c1	0%	-2%	?	-5%	18µM*	i
Cc1ccc2cc3cc(C(=O)NCCC(C)C)oc3nc2c1	-1%	3%	i	-4%	0%	i
CCNC(=O)c1cc2c(=O)n3cccc(C)c3nc2n(Cc2ccc(C)cc2)c1=N	4.5µM*	-5%	i	1%	11%	i
CC1Oc2ccccc2N(CC(=O)c2cccc(Cl)c2)C1=O (stereo not given)	1%	0%	i	15%	16µM*	i
O=C(C1COc2ccccc2O1)N1CCN(c2nc3c(F)cccc3s2)CC1 (stereo not given)	1%	.	i	.	10µM*	13µM*
Cc1ccc(NC(=O)Cn2nc(N3CCN(c4ccccc4)CC3)ccc2=O)cc1F	0%	.	?	.	18µM*	i
Cc1cnn(-c2nc(-c3cccs3)cc(C(F)(F)F)n2)c1	-23%	-2%	i	-9%	4%	i
COc1ccc2nc3c(cc2c1)c(NC(=O)C1CCCO1)nn3CC(C)C (stereo not given)	22µM*	-5%	i	13%	21%	i[9.22 µM]
CC(C)c1nn2c(=O)cc(COC(=O)c3ccccc3NC(=O)c3cccc(Cl)c3)nc2s1	10µM*	.	i	.	14%	i
O=C(CCC1N=C2c3ccccc3N=C(SCc3ccc(Cl)cc3)N2C1=O)NC1CCCCC1 (stereo not given)	4%	.	i	.	0%	i
CN(C)c1ccc(/C=C/c2ccnc3ccccc23)cc1	1%	.	.	-17%	.	.
Fc1cccc(NCc2ccccc2-c2nnc(-c3ccccc3Cl)o2)c1	1%	.	i	.	2%	i
CC1CCCCC1N(C(=O)c1cc(C2CC2)on1)C1CCCCCC1 (stereo not given)	.	.	i	.	.	.
O=C(CSc1cn(CC(=O)N2CCCC2)c2ccccc12)Nc1ccccc1C(F)(F)F	-5%	.	i	.	21%	i
CCOC(=O)CCc1c(C)nc2c(c(C)nn2-c2ccccc2)c1C	4%	-7%	i	0%	3%	i
O=C(CSc1nnc(-c2cccnc2)n1-c1ccccc1)c1ccccc1Cl	.	.	i	.	.	.
Cc1cn2c(=O)cc(COc3cccc(NC(=O)c4ccccc4Cl)c3)nc2s1	-5%	.	i	.	6%	i
Nc1ccc(/C=C/c2ccc3cccnc3c2)cc1	-3%	.	.	-3%	.	.
COC(=O)C1=CN(C2CC2)C=C(C(=O)OC)C1c1ccc(C(=O)OC)cc1	32µM*	-3%	i	-19%	-18%	i
O=C(CSc1nc2ccccc2c(=O)[nH]1)Nc1ccc([N+](=O)[O-])cc1	0%	-1%	i	1%	0%	i
CCOc1ccc(OCCOCCn2c(-c3ccc(Cl)cc3)nc3ccccc3c2=O)cc1	-5%	.	i	.	0%	i
S=c1[nH]nc(-c2cccc(Br)c2)o1	?	32µM*	i	-27%	-42%	i

Source: PubChem (National Center for Advancing Translational Sciences (NCATS))
